The test in a line: HepG2 cell cytotoxicity, dose response, cytotoxicity control, luminescence, dry powder, set 5 (AID 743185). Particulars: HepG2 viability, ATP luminescence (CellTiter-Glo), 72 h; series mostly up to 26 µM. In general terms: ATP-based viability assays read luminescence as a measure of living cells.

The source made the active and inactive calls.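 The calls were made as follows: active = ATP loss in HepG2 cells with fitted half-maximal concentration at most twice the top tested dose; inconclusive = flat curve showing moderate loss, or a poor fit; inactive = opposite effect, flat near zero, or weaker potency.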

Regarding `O=C(N/N=C/c1c[nH]c2ccccc12)c1cccs1`, the compound was classed as inactive.
For the compound `CSc1ccc(/C=N/NC(=O)c2ccc3nc[nH]c3c2)cc1`, the call was inactive.

For the origin of these results see PubChem BioAssay AID743185 (Broad Institute, 2013).
